# This is a sample that favours compounds with a hit; in the whole collection about 7.6% have one here.
# Gal4-VP16 FLuc: Gal4-VP16 reporter inhibition counter-screen. Drosophila S2 Gal4-VP16 UAS-luciferase, luminescence, 20 h. Potency, µM (doses to about 53.6 µM), for inactives: at the top dose activity, negative = inhibition, most hits filed as inhibitors. 3.5% of 310,000 active. AID 2546;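 note: Gal4-VP16 expression switched on by copper sulfate through the metallothionein promoter; potency is the fitted concentration of half-maximal effect; % is set by controls: 0 for no effect and ±100 for the full control effect; nearly all actives have a fitted effect of over 50% in size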
# ELG1 DNA repair: inhibitors of ELG1-dependent DNA repair in HEK293T cells; HEK293T ELG1-luciferase reporter, luminescence, 16 h; DNA damage induced by 5-fluorouridine; AID 504467; Potency, µM (highest dose often 46.1 µM), without a hit: at the top dose activity change, negative = inhibition, usual class: inhibitors; 2.3% of 330,000 active; note: potency is the fitted concentration of half-maximal effect; % is set by controls: 0 for no effect and ±100 for the full control effect; nearly all actives have a fitted effect of over 55% in size
#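 DMSO vehicle served as the neutral condition. Each well held 2,000 cells given 5-fluorouridine plus compound; after 16 hr at 37 °C/5% CO2, ONE-Glo was added and luciferase measured 30 min later.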
# Giardia killer: Giardia lamblia killing; Giardia lamblia trophozoite viability; activity change, % at 7.66 µM, hits read low; 0.15% of 340,000 active; AID 540267; in the data active = activity change below about -80%; inconclusive = between about -30% and that limit;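 note: parasites exposed to compound for two days anaerobically before the ATP read; % is set by controls: 0 for no effect and ±100 for the full control effect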
#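 Luminescent ATP signal served as the viability read-out, measured 15-30 min after adding ATP detection reagent to trophozoites that had been incubated with compounds for 48 hrs at 37 deg C anaerobically at 100 cells/well.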
# p53 reactivation: re-activators of mutant p53; H1299 p53-A138V BP100-luciferase reporter, luminescence, 24 h; Potency, µM (highest dose often 92.2 µM), without a hit: at the highest dose activity change, positive = activation, most hits filed as activators; 0.063% of 320,000 active; AID 504706; note: potency is the fitted concentration of half-maximal effect; % of control where 0% means no effect; nearly all actives have a fitted effect of over 45% in size
#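 p53-null H1299 cells stably carrying temperature-sensitive p53-A138V and a BP100-luciferase reporter were pinned with compounds (4-point, 1:5 series) and held 24 hrs at 37 deg C. Luminescence was read 10 min after detection reagent.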
# RORgamma inh: ROR gamma (mouse) transcription inhibition. P51450. Drosophila S2 Gal4-RORgamma UAS-luciferase reporter, 20 h. Potency, µM (series often up to 53.6 µM), for the others: at the top dose activity change, negative = inhibition, most hits filed as inhibitors. 5.4% of 310,000 active. AID 2551; note: potency is the fitted concentration of half-maximal effect; % is set by controls: 0 for no effect and ±100 for the full control effect; nearly all actives have a fitted effect of over 60% in size
# Target sequence (P51450 whole entry, looked up, the tested form may be a part): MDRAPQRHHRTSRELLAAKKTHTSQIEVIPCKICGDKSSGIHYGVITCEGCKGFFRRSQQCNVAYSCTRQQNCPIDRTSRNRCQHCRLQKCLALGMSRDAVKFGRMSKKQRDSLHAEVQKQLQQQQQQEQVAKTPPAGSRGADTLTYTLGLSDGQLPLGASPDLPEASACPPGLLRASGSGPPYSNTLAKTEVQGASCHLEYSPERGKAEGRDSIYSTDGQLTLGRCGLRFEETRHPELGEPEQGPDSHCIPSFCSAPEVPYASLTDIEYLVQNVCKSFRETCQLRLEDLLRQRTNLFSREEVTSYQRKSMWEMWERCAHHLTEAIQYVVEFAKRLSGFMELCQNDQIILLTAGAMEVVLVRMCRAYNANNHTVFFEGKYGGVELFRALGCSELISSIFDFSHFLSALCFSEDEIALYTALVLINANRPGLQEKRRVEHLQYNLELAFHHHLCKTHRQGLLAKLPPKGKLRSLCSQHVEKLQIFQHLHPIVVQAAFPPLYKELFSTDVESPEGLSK
#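 Read-out: Photinus luciferase luminescence; inhibitors lower reporter signal. Insect Schneider cells with Gal4-ROR gamma fusion under metallothionein promoter, UAS reporter; 700 uM final copper sulfate induction, 20 hr, ambient temperature.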
# BRCA1 expr act: BRCA1 expression activation | MCF7-BRCA1-FFLuc reporter, luminescence, 48 h; response scale: scaled: vehicle 0%, 10 µM genistein 100% | Potency, µM (titrated, usually from 46.1 µM), for inactives: at the highest dose activation, usual class: activators | 1.1% of 380,000 active; note: potency is the fitted concentration of half-maximal effect; nearly all actives have a fitted effect of over 80% in size
#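 Reporter cells (MCF7, BRCA1 promoter-firefly luciferase) received library compounds across a concentration series for 48 h. End-point luminescence was measured and concentration-effect curves derived after normalization.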
# Starred values were filed as active, the others as inactive; ? = inconclusive; / = no result given; [ ] = another dose, or the depositor's remark. Unless noted, calls come from the whole dose curve; as a rule, active = well fitted curve in the direction sought with a large enough effect; inconclusive = small, poorly fitted or top-dose-only effect, or another doubt; inactive = no such curve, though single readings can be large; an effect the other way counts as inactive or inconclusive.
SMILES,Gal4-VP16 FLuc,ELG1 DNA repair,Giardia killer,p53 reactivation,RORgamma inh,BRCA1 expr act
Cc1ccc(NC(=O)CCS(=O)(=O)c2ccc3nc(C)sc3c2)cc1,2%,2%,13,/,-8%,4%
COc1ccc(S(=O)(=O)Nc2cc(OC)cc3cccnc23)cc1,?,/,/,/,2.5µM*,/
COc1ccccc1NC(=O)N(Cc1ccco1)Cc1cc2cc(C)cc(C)c2[nH]c1=O,1%,18µM*,-3,-6%,?,-64%
CC(C)(C)c1ccc(-c2noc(CCC(=O)NCC3CCCO3)n2)cc1 (configuration not stated),10µM*,?,-17,?,1µM*,-91%
O=S(=O)(Nc1cccc2cccnc12)C1CC1,/,/,7,/,/,-63%
Cc1ccccc1N/C(SCc1ccc(Cl)cc1)=C(/C#N)C(=O)NCc1ccco1,-7%,?,-7,-9%,-41%,-34%
O=C(NC(=S)N1CCN(c2ccc(F)cc2)CC1)c1cccs1,0.56µM*,-10%,-6,0%,45µM*,-3%
CS(=O)(=O)c1ccc(S(=O)CC(=O)OCc2ccccc2)c([N+](=O)[O-])c1 (configuration not stated),4.5µM*,?,8,-12%,4.5µM*,-86%
N#CCSc1nc2cc(C(=O)N3CCC(C(N)=O)CC3)ccc2c2nc3ccccc3n12,-5%,21µM*,8,8%,-20%,-65%
C[C@@H]1CN([C@@H](C)CO)C(=O)c2cc(Br)cnc2O[C@H]1CN(C)C(=O)C1CCCCC1,/,/,/,/,/,9%
COc1ccc(NC(=O)CC2C(=O)N(c3ccc(F)cc3)C(=S)N2NC(=O)c2ccc(Cl)cc2)cc1 (configuration not stated),20µM*,-7%,-9,13%,11µM*,-7%
Cc1cc2ncn(S(=O)(=O)N3CCOCC3)c2cc1C,-10%,6%,-2,-6%,17%,-3%
CCOc1ccc(C2OC(=O)Cc3cc(OC)c(OC)cc32)cc1 (configuration not stated),-2%,-15%,3,-4%,2%,4%
CCOc1ccc2nc(NC(=O)CCn3cccc3)sc2c1,?,?,24,14%,5µM*,62%
Cc1cc(=O)n2nc(N3CCCC3C(=O)Nc3cccc(Cl)c3C)sc2n1 (configuration not stated),3%,3%,1,/,16µM*,6%
CCC(C)c1ccc(NC(=O)N2CCOCC2)cc1 (configuration not stated),6%,?,-1,-3%,14%,10µM*
Cc1cccc(C)c1NC(=S)N(Cc1ccccc1)Cc1cccs1,-14%[10 µM],?,7,-2%,7.1µM*,-26%
Cc1ccc(S(C)(=O)=O)cc1S(=O)(=O)Nc1ccccc1,1%,2%,3,-9%,?,-21%
O=C(c1cc(Cl)nc2ccccc12)N1CCN(Cc2ccc3c(c2)OCO3)CC1,/,-7%,-4,-6%,/,-20%
O=C(CSc1nnc(-c2ccccc2)c(-c2ccccc2)n1)NCc1ccco1,1%,23µM*,0,-8%,-26%,-44%
COc1ccc(NC(=S)NC(=O)c2ccc(Br)o2)cc1,?,?,-22,29%,1µM*,6.3µM*
OC(CNc1ccnc2cc(Cl)ccc12)CNC1CCCCC1 (configuration not stated),/,/,-11,/,/,-81%
CCc1c(C)nc2c(Br)cccc2c1SCCC#N,-4%,-20%,5,4%,22%,-10%
CC(=O)Nc1ccc(NS(=O)(=O)c2ccc3c(c2)oc(=O)n3C)cc1,-7%,-5%,-20,2%,3%,-20%
COc1ccc(C(NC(C)=O)c2cc(Cl)c3cccnc3c2O)cc1 (configuration not stated),1.6µM*,?,-16,/,2µM*,-78%
SMILES,Gal4-VP16 FLuc,ELG1 DNA repair,Giardia killer,p53 reactivation,RORgamma inh,BRCA1 expr act
Cc1nc2ccccc2nc1CSc1nncs1,-2%,0%,7,7%,9%,-6%
O=C(CNC(=O)c1[nH]cnc1C(=O)N[C@@H](Cc1ccccc1)C(=O)OCc1ccccc1)OCc1ccccc1,?,?,-12,/,?,-6%
Cc1cccc(C(=O)NN/C=C/C(=O)c2ccccc2)c1,5µM*,8%,-5,-3%,6.3µM*,-37%
O=C(COC(=O)CNC(=O)c1ccc(Cl)cc1Cl)NCc1ccco1,/,?,-6,1%,/,-13%
O=C(NNC(=S)Nc1cccc(C(F)(F)F)c1)c1ccccc1Cl,10µM*,-5%,5,?,13µM*,-94%
O=C(/C=C/c1ccc(Br)cc1)c1ccc(NC(=O)c2ccco2)cc1,-19%,?,11,?,-2%,29%
COc1ccc(OC)c(C(=O)COC(=O)C2CC3CCCC(C2)C3=O)c1 (configuration not stated),-1%,?,27,6%,32%,3%
Cc1ccc(CNc2ccc(Cl)cc2[N+](=O)[O-])cc1,11%,?,-29,?,30%,72%
CC1(C)Cc2c(C#N)c(SCC(=O)c3ccccc3)nc(N3CCOCC3)c2CO1,4%,1.3µM*,-5,6%,-3%,-68%
Cc1ccc(S(=O)(=O)N2CCN(C3CC4CCC3C4)CC2)cc1 (configuration not stated),14%,5%,-12,2%,0%,-32%
Cc1cc(C)nc(N2CCCC(C(=O)Nc3nc4ccc(S(C)(=O)=O)cc4s3)C2)n1 (configuration not stated),/,16µM*,3,-20%,-7%[0.365 µM],-55%
CC1=NN(C(N)=S)C(=O)C1N=Nc1ccc(C)cc1C (configuration not stated),1.1µM*,?,/,?,0.5µM*,/
COc1ccc(C(=O)Nn2c(SCC(=O)NCc3ccccc3)nc3ccccc3c2=O)cc1,3%,?,-5,-2%,10µM*,-44%
CC(=O)N1CCCC1c1nc2ccccc2n1Cc1ccccc1Cl (configuration not stated),/,/,/,/,/,0%
Cc1ccc2cc(CN(Cc3ccco3)C(=O)NCc3ccccc3)c(=O)[nH]c2c1C,-1%,?,-4,-6%,8%,-27%
CC(C)Cn1c(C(C)C)nc([N+](=O)[O-])c1S(=O)(=O)c1ccc(F)cc1,?,?,6,-12%,11µM*,-54%
CCC/C(=N/NC(=O)c1csc(C)c1C)c1ccc(Cl)s1,?,?,6,14%,16µM*,0%
Cc1cccc(C(=O)NC(=S)NNC(=O)c2ccc(Cl)cc2)c1,?,?,-6,10%,10µM*,-58%

# High-throughput results (PubChem)
